“And” between values parts separate entries of the source, which are not always exact repeats. Identical values can stand only once. Inconclusive results are not listed. A call without a number means that no potency is given here. The source made the active and inactive calls. Unless noted, calls follow the shape of the dose curve; as a rule, active = well fitted curve in the direction sought with a large enough effect; inconclusive = small, poorly fitted or top-dose-only effect, or another doubt; inactive = no such curve, though single readings can be large; an effect the other way counts as inactive or inconclusive.
How the values were obtained:
[1] = molecular target: Calcium and integrin-binding protein 1 (Homo sapiens) (UniProt Q99828); assay: Primary qHTS for Identification of Calcium Integrin Binding Protein 1 (CIB1) Competitor (AID 1508620);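 also: GST tagged CIB1 binding a fluorescein labelled alphaIIb integrin peptide tracer; top concentration of the series differs between compounds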
Summary of the method: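 CIB1-GST (1 uM final) and compound incubated 15 min at room temperature before adding FITC-alphaIIb peptide tracer (100 nM final). Competition for binding read by fluorescence polarization (ex 480, em 540) after another 15 min at room temperature.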

[2] = molecular target: Cytochrome P450 2D6 (Homo sapiens) (UniProt P10635); assay: Cytochrome P450 family 2 subfamily D member 6 (CYP2D6) small molecule antagonists: luciferase biochemical (cell-free) qHTS assay (AID 1645840; active = well fitted curve in the direction sought with a large enough effect in the repeat runs; an effect the other way counts as inactive or inconclusive; also: nearly all actives have a fitted effect of over 55% in size; also: potency is read from the fitted curve at half-maximal effect)
Summary of the method: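 P450-Glo CYP2D6 system: proluciferin substrate converted by enzyme to luciferin, read by luminescence proportional to activity. Enzyme-substrate mix with compound 10 min at room temperature, then NADPH regeneration 1 h before detection reagent.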

[3] = Primary qHTS for inhibitors of nuclear receptor binding SET domain protein 2 (NSD2) in an isogenic RCH-ACV NSD2 p.E1099K mutant (9B) (AID 1645876); also: nearly all actives have a fitted effect of over 70% in size; also: potency is read from the fitted curve at half-maximal effect
[4] = Primary qHTS for inhibitors of nuclear receptor binding SET domain protein 2 (NSD2) in an RCH-ACV wild type WT cells (2C) (AID 1645877); also: nearly all actives have a fitted effect of over 70% in size; also: potency is read from the fitted curve at half-maximal effect

Chain of Cytochrome P450 2D6 (Homo sapiens) (P10635 whole entry, looked up): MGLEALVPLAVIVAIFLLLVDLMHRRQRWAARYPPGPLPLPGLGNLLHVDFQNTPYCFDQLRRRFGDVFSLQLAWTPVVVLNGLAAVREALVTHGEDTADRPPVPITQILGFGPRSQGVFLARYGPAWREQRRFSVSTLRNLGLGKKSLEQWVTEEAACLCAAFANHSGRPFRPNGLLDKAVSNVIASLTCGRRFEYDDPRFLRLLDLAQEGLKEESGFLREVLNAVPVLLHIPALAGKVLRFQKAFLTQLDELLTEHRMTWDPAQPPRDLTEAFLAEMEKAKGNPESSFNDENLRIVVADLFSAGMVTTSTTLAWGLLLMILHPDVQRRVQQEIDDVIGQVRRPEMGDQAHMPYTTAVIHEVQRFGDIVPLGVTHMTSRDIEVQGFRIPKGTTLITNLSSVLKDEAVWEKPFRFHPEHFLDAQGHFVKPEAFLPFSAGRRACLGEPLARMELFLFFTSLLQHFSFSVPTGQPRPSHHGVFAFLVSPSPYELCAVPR
Chain of Calcium and integrin-binding protein 1 (Homo sapiens) (Q99828 whole entry, looked up): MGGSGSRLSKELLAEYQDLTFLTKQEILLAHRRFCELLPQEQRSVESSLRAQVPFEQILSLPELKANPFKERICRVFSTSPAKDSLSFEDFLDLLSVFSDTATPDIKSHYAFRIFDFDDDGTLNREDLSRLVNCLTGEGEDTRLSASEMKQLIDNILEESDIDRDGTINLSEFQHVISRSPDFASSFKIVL

Compound | Potency [1] | Potency [2] | Potency [3] | Potency [4]
Cc1c(C2=CCN(C(=O)N(C)C(C)C)CC2)nnn1-c1cccnc1F | inactive | inactive | inactive | inactive
N#Cc1cc(C2=Nc3ccc(Br)cc3NC(=O)C2)ccn1 | inactive | 0.477 µM (active) | inactive | 
O=C(Nc1ccccc1Cl)c1cnc2ccc(C3CCNCC3)cn12 | inactive | inactive | 1.29 µM (active) | 2.3 µM (active)
COc1ccc2c(c1O[C@H]1CCNC1)CCC2 | inactive | 16.9 µM (active) | inactive | inactive
CC(C)Oc1ccc(-c2cnc3c(-c4ccnc5ccccc45)cnn3c2)cc1 | inactive | inactive | inactive | inactive
CCC(=O)N1CCOc2c(cc(-c3ccc(OC)c(OC)c3)cc2OC[C@H]2CCCN(C)C2)C1 | inactive | 13.5 µM (active) | 8.17 µM (active) | 7.28 µM (active)
Cc1c(NC(=O)c2cc3c(s2)CCCC3)cccc1-c1cn(C)c(=O)c(Nc2ccc(C3C(=O)N(C)CCN3C)cc2)n1 (stereo not drawn) | inactive | inactive | 12.9 µM (active) | 
CN1CCN(c2ccc(OC(F)(F)F)c(Nc3ncc4c(n3)-c3c(c(C(N)=O)nn3CCO)CC4)c2)CC1 | inactive | inactive | 57.8 nM (active) and 118 nM (active) | 72.8 nM (active) and 132 nM (active)
CC(C)(C[C@@](O)(Cc1cc2ccncc2[nH]1)C(F)(F)F)c1cc(F)ccc1O | inactive | 0.134 µM (active) | 10.3 µM (active) | 0.163 µM (active)
CC[N+]1(C/C2=C/CCCCCC2)CCC(NC(=O)C2c3cc(Cl)ccc3Oc3ccc(Cl)cc32)CC1 (stereo not drawn) | inactive | 0.425 µM (active) | 23 µM (active) | 18.3 µM (active)
